Experimental data reported in PubChem BioAssay AID624331 (National Center for Advancing Translational Sciences (NCATS), 2012).
Results filed as inconclusive are left out. Entries that show only a call come without a potency. The source made the active and inactive calls. Calls come from the whole dose curve; as a rule, active = well fitted activation curve with a large enough effect; inconclusive = small, poorly fitted or top-dose-only effect; inactive = no such curve, though single readings can be large or run the other way.

experiment: qHTS assay for re-activators of p53 using a Luc reporter: Hit Validation with no p53 Expressed; conditions: p53-null cells, luciferase reporter counter-screen; series mostly up to 46.1 µM
In short: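 Counter-screen of primary hits in a cell line not transfected with p53, in Opti-MEM with 10% FBS; compounds at several concentrations (10 mM stock, 1:5; top 46.1 µM in well), 24 h at 37 deg C, 5% CO2. Luminescence read after 10 min with Amplite reagent.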
Potency is the fitted concentration of half-maximal effect.

SMILES | Potency
Cc1cccnc1NC(=O)c1ccc([N+](=O)[O-])o1 | inactive
COC(=O)c1ccc(-c2nc(-c3cccs3)no2)cc1 | inactive
Cc1ccc(NC(CC(=O)c2ccccc2)c2ccc(F)cc2)cc1 (stereo not given) | inactive
Cc1cc(NC(=O)c2ccc3c(c2)OCCO3)no1 | inactive
O=C(NNC(=S)NC1CCCCC1)c1cccs1 | inactive
Cc1cc(C(F)(F)F)c(C#N)c(SCC(=O)Nc2nc3ccccc3s2)n1 | 0.116 µM (active)
Cc1ccc(OCC(=O)c2cc(C)n(C3CC3)c2C)c([N+](=O)[O-])n1 | inactive
CCCCCCC1CC(/C(C)=N\NC(N)=O)OC1=O (stereo not given) | inactive
S=c1[nH]nc(-c2ccco2)n1Cc1ccccc1 | inactive
COc1cccc(/C=N/Nc2cc(-n3nc(C)cc3-c3ccccc3)ncn2)c1O | inactive
Cc1cccnc1NC(=O)/C=C/c1ccc2c(c1)OCO2 | inactive
Cc1ccc(C)c(OCC(O)CN2C(C)CCCC2C)c1 (stereo not given) | inactive
Cc1ccc2nc(-c3ccc(NC(=O)CCN4C(=O)c5ccccc5C4=O)cc3)sc2c1 | inactive
Cc1ccc2nc(N3C(=O)C(O)=C(C(=O)c4ccc(C)o4)C3c3ccco3)sc2c1 (stereo not given) | inactive
Cc1cc2nc(-c3ccc(SCC(=O)Nc4ccc(S(=O)(=O)NC5CC5)cc4)nc3)[nH]c2cc1C | inactive
C(=C\c1nc(-c2ccccc2)no1)/c1ccccc1 | inactive
Cc1ccc(-c2nnc(Oc3cccc(C)c3)c3ccccc23)cc1 | inactive
COCCn1c(C)cc(C(=O)COc2ccc(N(C)S(=O)(=O)c3ccc(C)cc3)cc2)c1C | inactive
CC(C)(C)c1ccc(S(=O)(=O)N2CCSC2)cc1 | inactive
O=C(CSCC(=O)Nc1cccc([N+](=O)[O-])c1)Nc1ccccc1 | inactive

SMILES | Potency
COc1cc(CN2CCCCC2C(=O)Nc2ccc(Oc3ccccc3)nc2)ccc1O (stereo not given) | inactive
COc1ccccc1NC(CC(=O)c1ccccc1)C(=O)OCC(=O)c1ccc(C)cc1 (stereo not given) | inactive
COc1ccc(/C(O)=C2/C(=O)C(=O)N(CCN3CCOCC3)C2c2ccccn2)cc1 (stereo not given) | inactive
O=C(N/N=C(\c1ccccc1)c1cccnc1)c1cccc(F)c1 | inactive
OC1(C2(O)CC(c3ccccc3)ON2)CCCCC1 (stereo not given) | inactive
CC1CCC(NC(=O)C2CCN(C(=O)Nc3ccccc3)CC2)CC1 (stereo not given) | inactive
Cc1noc(C)c1C(=O)OCC(=O)N1CCc2ccccc21 | inactive
O=C(/C=C/Nc1ccccc1F)c1cccs1 | inactive
Cc1ccc(-c2nc(-c3cccnc3)no2)c(C)c1 | inactive
CCN(CC)CCn1c(SCC(=O)Nc2ccc3c(c2)CCC3)nc2ccccc2c1=O | 8.2 µM (active)
Nc1ccc(-c2cnc(-c3ccc(N)cc3)nc2)cc1 | inactive
COc1cccc(C2(c3cccc(OC)c3)CC2C(=O)Nc2cccc3ccccc23)c1 (stereo not given) | inactive
Cc1cccc(-n2nc([N+](=O)[O-])c(=NC3CCN(Cc4ccccc4)CC3)n2O)c1 | inactive
COc1ccc(CCNC2CCC(c3ccccc3)CC2)cc1 (stereo not given) | inactive
CN(C)c1ccc(/C=N/N=C/c2ccccc2O)cc1 | inactive
Cc1cnc(C(=O)OCC(=O)Nc2ccc(OCc3ccccc3)cc2)cn1 | inactive
O=S(=O)(N/N=C/c1ccccc1OCc1ccc(Cl)cc1)c1ccccc1 | inactive
COc1ccc(-n2cnc3cc(C(=O)N4CCOCC4)ccc32)cc1 | inactive
CNC(=S)N/N=C(\C)c1ccc(N2CCOCC2)cc1 | inactive
CCOP(=O)(OCC)C(NC(=O)Nc1ccccc1)C(N)=O (stereo not given) | inactive
